PubChem BioAssay (EPA / NIEHS)
Activity calls are given as the source filed them. How the source made its calls: active means hit-call score of the fitted dose curve at least 0.9, where 1 is the maximum; inactive means score below 0.9.

Key:
[1] = ATG_GLI_CIS: Attagene CIS-FACTORIAL HepG2 Assay for human Zinc Finger Protein GLI1 (AID 2282945); conditions: HepG2, Attagene cis-factorial reporter mRNA, GLI element; actives raise or lower the signal
Summary of the method: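 Transiently transfected HepG2 cells report endogenous transcription factor activity via cis-element-driven reporter units. After 24 h compound exposure, reporter mRNA was measured by RT-PCR with capillary electrophoresis; bidirectional fitting against DMSO baseline.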

[2] = target: Bile acid receptor (Homo sapiens) (UniProt Q96RI1); experiment: ATG_IR1_CIS: Attagene CIS-FACTORIAL HepG2 Assay for human Nuclear Receptor Subfamily 1 Group H Member 4 (NR1H4), IR1 submotif (AID 2282946); conditions: IR1 reporter transcription, actives raise or lower the signal
Summary of the method: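 HepG2 cells transiently transfected with multiple cis-promoter-driven reporter units to measure endogenous transcription factor activity; 24 h exposure. Reporter mRNA read by RT-PCR, FAM labelling, HpaI digestion and capillary electrophoresis. Bidirectional fit versus DMSO.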

[3] = ATG_GRE_CIS: Attagene CIS-FACTORIAL HepG2 Assay for human Glucocorticoid Response Elements (GRE) (AID 2282947); conditions: HepG2 GRE cis-reporter, Attagene multiplex mRNA; actives raise or lower the signal
Summary of the method: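 Endogenous transcription factor activity is read through cis-element reporter constructs transiently transfected into HepG2 cells. After 24 h treatment, labelled RT-PCR products are resolved by capillary electrophoresis; DMSO sets baseline for bidirectional curve fitting.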

[4] = ATG_ISRE_CIS: Attagene CIS-FACTORIAL HepG2 Assay for human Interferon Regulatory Factor 1 (IRF1) binding to an Interferon-Stimulated Response Element (ISRE) (AID 2282948); conditions: HepG2 ISRE cis-reporter (Attagene), mRNA transcription readout; actives raise or lower the signal
Summary of the method: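 Quantitation relies on labelled RT-PCR fragments separated by capillary electrophoresis. Human HepG2 cells bearing cis-promoter reporter constructs were treated 24 h; DMSO served as baseline for bidirectional fitting.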

[5] = ATG_M_32_CIS: Attagene CIS-FACTORIAL HepG2 Assay for M32 Transcription Factor (Internal Marker) (AID 2282949); conditions: HepG2 Attagene cis-factorial M32 reporter, mRNA; actives raise or lower the signal;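 further: background control marker of the multiplexed CIS panel rather than a real target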
Summary of the method: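 Internal background marker read-out: RT-PCR/capillary electrophoresis fluorescence of reporter transcripts from transiently transfected HepG2 cells after 24 h chemical exposure. Activity fitted bidirectionally relative to DMSO negative control.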

[6] = target: Hypoxia-inducible factor 1-alpha (Homo sapiens) (UniProt Q16665); experiment: ATG_HIF1a_CIS: Attagene CIS-FACTORIAL HepG2 Assay for human Hypoxia Inducible Factor 1 (HIF1A) (AID 2282951); conditions: HepG2 Attagene cis-factorial HIF1a reporter transcription; actives raise or lower the signal
Summary of the method: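 Activity is fitted in both directions relative to DMSO. Reporter transcripts are read by RT-PCR, fluorescent primer extension and capillary electrophoresis after 24 h chemical treatment. The cells are HepG2 carrying transiently transfected cis-element-driven reporter units responding to endogenous factors.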

[7] = target: Hepatocyte nuclear factor 6 (Homo sapiens) (UniProt Q9UBC0); experiment: ATG_HNF6_CIS: Attagene CIS-FACTORIAL HepG2 Assay for human Hepatocyte Nuclear Factor 6 (HNF6) (AID 2282952); conditions: HepG2 Attagene cis-factorial HNF6 reporter transcription; actives raise or lower the signal
Summary of the method: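 Multiplexed mRNA reporter assay in transfected HepG2; 24 h dosing; RT-PCR plus capillary electrophoresis fluorescence; DMSO-referenced bidirectional curve fitting.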

[8] = target: Heat shock factor protein 1 (Homo sapiens) (UniProt Q00613); experiment: ATG_HSE_CIS: Attagene CIS-FACTORIAL HepG2 Assay for human Heat Shock Transcription Factor 1 (HSE) (AID 2282953); conditions: HepG2 HSE cis-reporter, Attagene RNA transcription; actives raise or lower the signal
Summary of the method: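 Read-out: fluorescence of reporter-specific RT-PCR fragments separated by capillary electrophoresis. HepG2 carrying transfected cis-element reporter units; 24 h dosing; activity fitted in both directions relative to DMSO baseline.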

[9] = ATG_MRE_CIS: Attagene CIS-FACTORIAL HepG2 Assay for human Metal Responsive Element (MRE) (AID 2282954); conditions: HepG2 MRE cis-reporter transcription, Attagene multiplex; actives raise or lower the signal
Summary of the method: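 Fluorescent reporter fragments separated by capillary electrophoresis give mRNA induction for the MRE unit after 24 h treatment of transfected HepG2 cells. Endogenous transcription-factor activity is read; DMSO serves as negative control and baseline.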

[10] = ATG_PBREM_CIS: Attagene CIS-FACTORIAL HepG2 Assay for human Phenobarbital-responsive Enhancer Module (PBREM) (AID 2282955); conditions: HepG2 PBREM cis-reporter, Attagene multiplexed transcription; actives raise or lower the signal
Summary of the method: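 Endogenous transcription factor activity was read from reporter transcripts in transiently transfected human HepG2 liver cells after 24 h dosing. RT-PCR products were fluorescently labelled, HpaI-cut and sized by capillary electrophoresis; activity fitted bidirectionally against DMSO baseline.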

[11] = ATG_PXRE_CIS: Attagene CIS-FACTORIAL HepG2 Assay for human Pregnane X Receptor Element (PXRE) (AID 2282957); conditions: HepG2 Attagene CIS-FACTORIAL PXRE reporter, mRNA; actives raise or lower the signal
Summary of the method: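 Cells: HepG2, transiently transfected reporter units under cis promoter control. Exposure: 24 h. Detection: reporter mRNA via RT-PCR/CE fluorescence; bidirectional fitting, DMSO-referenced.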

[12] = ATG_PPRE_CIS: Attagene CIS-FACTORIAL HepG2 Assay for human Peroxisome Proliferator-activated Response Element (PPRE) (AID 2282958); conditions: HepG2 PPRE cis-element reporter, Attagene transcription factor profiling; actives raise or lower the signal
Summary of the method: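 Endogenous PPRE-driven transcription is measured in HepG2 cells carrying transfected multi-reporter constructs. Reporter transcripts are quantified by RT-PCR, HpaI digestion and capillary electrophoresis 24 h after dosing. DMSO baseline, bidirectional fit.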

[13] = ATG_RORE_CIS: Attagene CIS-FACTORIAL HepG2 Assay for human RAR-related Orphan Receptor Element (RORE) (AID 2282959); conditions: HepG2 Attagene cis-factorial RORE reporter, mRNA; actives raise or lower the signal
Summary of the method: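 RORE reporter transcripts reflecting endogenous factor activity were read after 24 h compound exposure of transfected HepG2 cells, using reverse transcription, PCR, fluorescent labelling and capillary electrophoresis sizing. Gain or loss fitted against DMSO.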

[14] = ATG_Sox_CIS: Attagene CIS-FACTORIAL HepG2 Assay for human SRY-box transcription factor (SOX) (AID 2282960); conditions: HepG2 Attagene cis-factorial SOX reporter, mRNA; actives raise or lower the signal
Summary of the method: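 Reporter transcripts, measured by RT-PCR and capillary electrophoresis of labelled fragments, report endogenous SOX transcription factor activity. Transiently transfected human HepG2 cells receive chemical for 24 h; changes in either direction are fitted relative to DMSO.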

[15] = target: Transcription factor Sp1 (Homo sapiens) (UniProt P08047); experiment: ATG_Sp1_CIS: Attagene CIS-FACTORIAL HepG2 Assay for human Specificity Protein 1 (Sp1) (AID 2282961); conditions: HepG2 Sp1 cis-reporter transcription, actives raise or lower the signal
Summary of the method: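 Read-out is reporter transcript level, measured by RT-PCR and fluorescent capillary electrophoresis after 24 h chemical treatment. System: transiently transfected HepG2 cells reporting endogenous transcription factor activity; gain or loss fitted against DMSO baseline.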

[16] = ATG_SREBP_CIS: Attagene CIS-FACTORIAL HepG2 Assay for human Sterol Regulatory Element Binding (SREBP) (AID 2282962); conditions: HepG2 Attagene cis-factorial SREBP reporter, mRNA; actives raise or lower the signal
Summary of the method: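 Twenty-four hours after chemical dosing of transfected HepG2 cultures, reporter RNA was converted to cDNA, amplified, end-labelled with 6-FAM and resolved by capillary electrophoresis. Responses were fitted relative to DMSO.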

[17] = target: Signal transducer and activator of transcription 3 (Homo sapiens) (UniProt P40763); experiment: ATG_STAT3_CIS: Attagene CIS-FACTORIAL HepG2 Assay for human Signal Transducer and Activator of Transcription 3 (STAT3) (AID 2282963); conditions: HepG2, Attagene cis-factorial STAT3 reporter transcription; actives raise or lower the signal
Summary of the method: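 Values derive from bidirectional fits relative to DMSO of reporter mRNA levels, measured by RT-PCR with capillary electrophoresis, in HepG2 cells carrying transiently transfected cis-regulated reporter units and exposed 24 h.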

[18] = ATG_TA_CIS: Attagene CIS-FACTORIAL HepG2 Assay for human TA Basal Promoter (AID 2282964); conditions: HepG2 Attagene CIS-factorial TA basal promoter reporter; actives raise or lower the signal
Summary of the method: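 Transfected HepG2, 24 h compound exposure; RNA → RT-PCR → FAM primer extension → HpaI cut → CE fluorescence. Gain/loss-of-signal fitted against DMSO negative control. Background-control readout.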

[19] = target: Paired box protein Pax-6 (Homo sapiens) (UniProt P26367); experiment: ATG_Pax6_CIS: Attagene CIS-FACTORIAL HepG2 Assay for human Paired Box 6 (PAX6) (AID 2282956); conditions: HepG2 CIS-FACTORIAL PAX6 reporter transcription, RNA readout; actives raise or lower the signal
Summary of the method: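 After twenty-four hours of chemical exposure, transfected HepG2 cells are harvested for RNA. Cis-promoter reporter transcripts are amplified, fluorescently labelled and sized by capillary electrophoresis, with gain and loss of signal scored against DMSO.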

Chain of Bile acid receptor (Homo sapiens) (Q96RI1 whole entry, looked up): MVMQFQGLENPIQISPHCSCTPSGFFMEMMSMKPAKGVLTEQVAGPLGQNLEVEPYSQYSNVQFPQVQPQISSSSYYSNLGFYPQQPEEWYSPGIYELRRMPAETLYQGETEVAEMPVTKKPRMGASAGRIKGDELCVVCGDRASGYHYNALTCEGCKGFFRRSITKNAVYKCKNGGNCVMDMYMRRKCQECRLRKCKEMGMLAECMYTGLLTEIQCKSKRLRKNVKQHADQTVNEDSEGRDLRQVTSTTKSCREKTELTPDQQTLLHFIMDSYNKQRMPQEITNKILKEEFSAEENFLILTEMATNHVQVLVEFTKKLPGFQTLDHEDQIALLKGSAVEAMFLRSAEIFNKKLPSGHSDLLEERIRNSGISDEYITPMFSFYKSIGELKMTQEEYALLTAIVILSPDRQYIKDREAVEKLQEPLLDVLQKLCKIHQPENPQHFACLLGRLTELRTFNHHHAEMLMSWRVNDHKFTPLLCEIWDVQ
Chain of Hepatocyte nuclear factor 6 (Homo sapiens) (Q9UBC0 whole entry, looked up): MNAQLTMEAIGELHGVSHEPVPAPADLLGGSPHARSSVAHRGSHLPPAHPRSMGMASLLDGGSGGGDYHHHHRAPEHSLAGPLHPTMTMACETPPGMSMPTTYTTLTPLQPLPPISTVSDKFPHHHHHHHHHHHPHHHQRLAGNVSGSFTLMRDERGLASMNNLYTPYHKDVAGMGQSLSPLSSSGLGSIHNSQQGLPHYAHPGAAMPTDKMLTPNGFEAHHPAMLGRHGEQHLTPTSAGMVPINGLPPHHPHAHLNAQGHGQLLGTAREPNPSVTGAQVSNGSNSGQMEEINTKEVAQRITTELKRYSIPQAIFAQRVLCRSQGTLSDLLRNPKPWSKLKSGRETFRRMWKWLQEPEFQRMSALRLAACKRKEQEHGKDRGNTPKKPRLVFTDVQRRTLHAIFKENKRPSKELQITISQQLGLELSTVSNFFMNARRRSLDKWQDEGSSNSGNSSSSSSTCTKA
Chain of Signal transducer and activator of transcription 3 (Homo sapiens) (P40763 whole entry, looked up): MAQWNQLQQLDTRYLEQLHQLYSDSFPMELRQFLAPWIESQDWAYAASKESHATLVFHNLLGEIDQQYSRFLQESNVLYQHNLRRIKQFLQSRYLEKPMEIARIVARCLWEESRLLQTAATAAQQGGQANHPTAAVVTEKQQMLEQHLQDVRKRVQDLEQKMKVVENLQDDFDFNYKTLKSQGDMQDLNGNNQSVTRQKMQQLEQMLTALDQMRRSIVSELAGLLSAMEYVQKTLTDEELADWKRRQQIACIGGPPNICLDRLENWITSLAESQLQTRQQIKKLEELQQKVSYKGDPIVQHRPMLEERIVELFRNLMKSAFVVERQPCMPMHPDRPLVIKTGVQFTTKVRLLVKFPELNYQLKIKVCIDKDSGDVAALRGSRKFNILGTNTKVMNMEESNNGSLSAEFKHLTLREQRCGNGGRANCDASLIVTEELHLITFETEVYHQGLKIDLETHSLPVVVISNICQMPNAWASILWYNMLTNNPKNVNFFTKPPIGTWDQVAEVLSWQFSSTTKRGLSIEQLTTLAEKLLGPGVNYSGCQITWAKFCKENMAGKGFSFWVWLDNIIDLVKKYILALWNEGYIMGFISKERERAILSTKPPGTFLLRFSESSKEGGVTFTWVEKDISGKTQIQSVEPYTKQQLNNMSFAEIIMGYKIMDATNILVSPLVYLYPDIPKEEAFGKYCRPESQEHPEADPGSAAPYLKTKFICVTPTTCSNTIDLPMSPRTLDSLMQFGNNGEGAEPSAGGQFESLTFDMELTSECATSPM
Chain of Transcription factor Sp1 (Homo sapiens) (P08047 whole entry, looked up): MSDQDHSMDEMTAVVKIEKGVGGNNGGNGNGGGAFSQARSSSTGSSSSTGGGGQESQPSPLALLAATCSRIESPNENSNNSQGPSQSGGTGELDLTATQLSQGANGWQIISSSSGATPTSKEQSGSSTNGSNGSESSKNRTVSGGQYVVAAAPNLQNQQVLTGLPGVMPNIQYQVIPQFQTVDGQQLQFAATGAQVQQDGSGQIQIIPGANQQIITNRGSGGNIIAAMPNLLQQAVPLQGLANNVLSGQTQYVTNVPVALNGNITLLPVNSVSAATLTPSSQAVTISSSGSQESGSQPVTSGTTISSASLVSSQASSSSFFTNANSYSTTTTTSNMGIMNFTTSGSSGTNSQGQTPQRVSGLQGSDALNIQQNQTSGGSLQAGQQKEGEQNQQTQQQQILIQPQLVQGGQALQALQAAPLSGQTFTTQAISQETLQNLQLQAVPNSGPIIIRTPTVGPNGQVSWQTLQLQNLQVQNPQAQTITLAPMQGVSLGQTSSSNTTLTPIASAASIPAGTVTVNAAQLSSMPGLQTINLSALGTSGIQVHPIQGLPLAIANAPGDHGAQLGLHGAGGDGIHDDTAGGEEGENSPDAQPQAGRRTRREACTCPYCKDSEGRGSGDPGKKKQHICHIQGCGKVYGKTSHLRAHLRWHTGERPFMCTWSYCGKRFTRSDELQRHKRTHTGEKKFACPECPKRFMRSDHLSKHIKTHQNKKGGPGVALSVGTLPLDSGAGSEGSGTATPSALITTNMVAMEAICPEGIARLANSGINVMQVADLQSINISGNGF
Chain of Hypoxia-inducible factor 1-alpha (Homo sapiens) (Q16665 whole entry, looked up): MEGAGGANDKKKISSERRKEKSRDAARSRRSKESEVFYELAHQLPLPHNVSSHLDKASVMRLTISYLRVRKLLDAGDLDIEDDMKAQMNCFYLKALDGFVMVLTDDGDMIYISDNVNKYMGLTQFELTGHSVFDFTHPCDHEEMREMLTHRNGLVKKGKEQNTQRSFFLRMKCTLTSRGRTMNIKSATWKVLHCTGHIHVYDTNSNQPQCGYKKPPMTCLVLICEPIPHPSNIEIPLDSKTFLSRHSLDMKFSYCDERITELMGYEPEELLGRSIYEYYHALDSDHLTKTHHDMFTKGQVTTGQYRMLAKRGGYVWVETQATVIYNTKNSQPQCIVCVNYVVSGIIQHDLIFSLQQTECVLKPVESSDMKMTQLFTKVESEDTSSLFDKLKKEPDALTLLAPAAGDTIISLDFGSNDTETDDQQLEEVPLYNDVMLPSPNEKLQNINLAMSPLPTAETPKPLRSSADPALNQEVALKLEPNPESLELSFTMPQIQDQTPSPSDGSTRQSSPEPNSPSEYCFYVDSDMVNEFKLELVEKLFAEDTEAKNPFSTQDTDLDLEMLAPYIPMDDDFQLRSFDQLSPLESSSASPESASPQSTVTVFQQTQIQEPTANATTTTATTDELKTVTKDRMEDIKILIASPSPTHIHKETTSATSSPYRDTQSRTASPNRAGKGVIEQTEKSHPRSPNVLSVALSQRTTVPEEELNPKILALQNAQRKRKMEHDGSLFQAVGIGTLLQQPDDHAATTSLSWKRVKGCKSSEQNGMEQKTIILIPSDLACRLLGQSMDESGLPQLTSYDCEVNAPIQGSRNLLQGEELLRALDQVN
Chain of Heat shock factor protein 1 (Homo sapiens) (Q00613 whole entry, looked up, the tested form may be a part): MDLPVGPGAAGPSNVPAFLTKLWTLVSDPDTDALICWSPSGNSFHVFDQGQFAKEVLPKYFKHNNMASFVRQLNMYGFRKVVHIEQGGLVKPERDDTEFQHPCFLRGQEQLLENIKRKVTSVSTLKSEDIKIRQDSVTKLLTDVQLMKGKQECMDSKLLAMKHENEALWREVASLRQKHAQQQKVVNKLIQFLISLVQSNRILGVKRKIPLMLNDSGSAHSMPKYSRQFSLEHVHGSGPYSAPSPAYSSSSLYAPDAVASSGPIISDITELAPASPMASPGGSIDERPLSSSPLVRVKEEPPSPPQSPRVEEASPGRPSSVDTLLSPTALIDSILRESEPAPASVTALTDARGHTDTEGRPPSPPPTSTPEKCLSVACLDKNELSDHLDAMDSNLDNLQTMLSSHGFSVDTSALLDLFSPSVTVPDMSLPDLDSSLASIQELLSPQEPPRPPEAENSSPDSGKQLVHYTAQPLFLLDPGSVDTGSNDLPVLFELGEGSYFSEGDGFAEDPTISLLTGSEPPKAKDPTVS
Chain of Paired box protein Pax-6 (Homo sapiens) (P26367 whole entry, looked up): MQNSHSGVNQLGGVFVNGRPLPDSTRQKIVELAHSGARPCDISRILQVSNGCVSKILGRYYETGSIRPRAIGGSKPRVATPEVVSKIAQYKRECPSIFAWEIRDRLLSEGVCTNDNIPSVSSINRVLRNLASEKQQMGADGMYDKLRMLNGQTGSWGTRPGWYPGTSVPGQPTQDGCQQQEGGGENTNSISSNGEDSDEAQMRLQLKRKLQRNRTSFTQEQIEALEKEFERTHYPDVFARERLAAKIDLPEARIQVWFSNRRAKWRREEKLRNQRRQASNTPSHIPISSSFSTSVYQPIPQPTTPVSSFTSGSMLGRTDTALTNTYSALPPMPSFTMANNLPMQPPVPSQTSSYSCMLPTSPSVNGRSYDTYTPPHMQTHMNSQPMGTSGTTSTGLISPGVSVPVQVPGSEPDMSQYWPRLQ

With CCCCC(CC)COC(=O)CCCCC(=O)OCc1ccccc1 (centres undefined) as the molecule, how does the outcome [1] read?
Its outcome is “inactive”.

And the outcome [2]?
Its outcome is “inactive”.

And the outcome [3]?
The outcome was “inactive”.

What about the outcome [4] of the same molecule?
The outcome was “inactive”.

What about the outcome [5] of the same molecule?
The outcome was “inactive”.

What about the outcome [6] of the same molecule?
The outcome was “inactive”.

And the outcome [7]?
Its outcome is “inactive”.

And the outcome [8]?
The outcome was “inactive”.

And the outcome [9]?
Its outcome is “inactive”.

What about the outcome [10] of the same molecule?
Its outcome is “inactive”.

And the AC50 [11]?
The AC50 was 12.4 µM (active).

And the outcome [12]?
The outcome was “inactive”.

And the outcome [13]?
The outcome was “inactive”.

And the outcome [14]?
Its outcome is “inactive”.

And the outcome [15]?
The outcome was “inactive”.

What about the outcome [16] of the same molecule?
Its outcome is “inactive”.

And the outcome [17]?
The outcome was “inactive”.

What about the outcome [18] of the same molecule?
The outcome was “inactive”.

Which outcome [1] does the source give for NC(=O)N(O)[C@@H]1C=C[C@H](Oc2cccc(Oc3ccc(F)cc3)c2)C1 here?
Its outcome is “inactive”.

What about the outcome [2] of the same molecule?
Its outcome is “inactive”.

What about the outcome [3] of the same molecule?
Its outcome is “inactive”.

And the outcome [4]?
Its outcome is “inactive”.

What about the outcome [5] of the same molecule?
Its outcome is “inactive”.

And the outcome [6]?
Its outcome is “inactive”.

And the outcome [7]?
The outcome was “inactive”.

What about the AC50 [8] of the same molecule?
Its AC50 is 52.8 µM (active).

And the AC50 [9]?
The AC50 was 33 µM (active).

And the AC50 [11]?
The AC50 was 12.9 µM (active).

What about the outcome [12] of the same molecule?
Its outcome is “inactive”.

And the AC50 [13]?
Its AC50 is 18.2 µM (active).

What about the outcome [14] of the same molecule?
Its outcome is “inactive”.

And the outcome [15]?
The outcome was “inactive”.

And the AC50 [16]?
Its AC50 is 18.3 µM (active).

And the outcome [17]?
The outcome was “inactive”.

What about the outcome [18] of the same molecule?
The outcome was “inactive”.

With COCC(C)OCC(C)O (centres undefined) as the molecule, how does the outcome [1] read?
The outcome was “inactive”.

And the outcome [2]?
The outcome was “inactive”.

What about the outcome [3] of the same molecule?
Its outcome is “inactive”.

What about the outcome [4] of the same molecule?
The outcome was “inactive”.

And the outcome [5]?
The outcome was “inactive”.

What about the outcome [6] of the same molecule?
The outcome was “inactive”.

What about the outcome [7] of the same molecule?
The outcome was “inactive”.

And the outcome [8]?
The outcome was “inactive”.

And the outcome [9]?
Its outcome is “inactive”.

What about the outcome [10] of the same molecule?
The outcome was “inactive”.

What about the outcome [19] of the same molecule?
Its outcome is “inactive”.

What about the outcome [11] of the same molecule?
Its outcome is “inactive”.

What about the outcome [12] of the same molecule?
The outcome was “inactive”.

And the outcome [13]?
Its outcome is “inactive”.

What about the outcome [14] of the same molecule?
Its outcome is “inactive”.

What about the outcome [15] of the same molecule?
The outcome was “inactive”.

What about the outcome [16] of the same molecule?
The outcome was “inactive”.

What about the outcome [17] of the same molecule?
Its outcome is “inactive”.

What about the outcome [18] of the same molecule?
The outcome was “inactive”.
